This passage reports Potency and outcome results from PubChem BioAssay (NCATS).

A short description of test [1]: S16 Schwann cell PMP22 intronic element firefly luciferase assay (AID 624032). Note: nearly all actives have a fitted effect of over 30% in size. Note: potency is the fitted concentration of half-maximal effect. Summed up:
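Rat S16 Schwann cells stably carrying firefly luciferase driven by a PMP22 intronic element, in 10% FBS, treated 24 h at 37 C. ONE-Glo luminescence normalized to PTC124 control and DMSO (0%); curves classed by r2, magnitude and activity.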

Test [2] in a line: S16 Schwann cell PMP22 intronic element beta-lactamase assay (AID 624044; calls by dose curve; note: nearly all actives have a fitted effect of over 15% in size). Summed up: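 Beta-lactamase reporter under a PMP22 intronic regulatory element in stable S16 rat Schwann cells; 24 h compound exposure. 460 nm blue signal normalized between DMSO (0%) and potassium clavulanate, with 535 nm FRET tracking viability; curves classed by r2 and response.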
Test [3] has as its system 3D7. The test can be described thus: qHTS profiling for inhibitors of Plasmodium falciparum proliferation (AID 504749). Note: nearly all actives have a fitted effect of over 60% in size. Particulars: P. falciparum in erythrocytes, SYBR Green DNA, 72 h; series mostly up to 12.8 µM. An outline of the steps: (§1)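 Each compound contacts P. falciparum-infected red blood cells for 72 h at 37 C; lysis buffer (Tris, EDTA, saponin, Triton X, SYBR Green I) is added and fluorescence measured next morning; values normalized to controls.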
Background: In qHTS, concentration-response curves come from the screen itself.

Test [4] concerns AA1029. The description is as above. Conditions: P. falciparum in erythrocytes, SYBR Green DNA, 72 h; series mostly up to 12.8 µM. Summed up: as §1
For test [5], the system named is CP194. The description is as above. Conditions: P. falciparum in erythrocytes, SYBR Green DNA, 72 h; series mostly up to 12.8 µM. An outline of the steps: as §1
The test system of test [6] is CP203. The test is described as above. Conditions: P. falciparum in erythrocytes, SYBR Green DNA, 72 h; series mostly up to 12.8 µM. An outline of the steps:
as §1

For test [7], the system named is CP211. The description is as above. Particulars: P. falciparum in erythrocytes, SYBR Green DNA, 72 h; series mostly up to 12.8 µM. Summed up:
as §1

The test system of test [8] is CP215. Described as above. Conditions: P. falciparum in erythrocytes, SYBR Green DNA, 72 h; series mostly up to 28.7 µM. Summed up:
as §1

Test [9] deals with CP260. The test is described as above. Conditions: P. falciparum in erythrocytes, SYBR Green DNA, 72 h; series mostly up to 12.8 µM. Summed up:
as §1

Test [10] has as its system CP266. The description is as above. Particulars: P. falciparum in erythrocytes, SYBR Green DNA, 72 h; series mostly up to 28.7 µM. An outline of the steps: as §1
The test system of test [11] is CP297. The description is as above. Particulars: P. falciparum in erythrocytes, SYBR Green DNA, 72 h; series mostly up to 12.8 µM. An outline of the steps:
as §1

For test [12], the system named is CP315. The description is as above. Particulars: P. falciparum in erythrocytes, SYBR Green DNA, 72 h; series mostly up to 12.8 µM. Summed up:
as §1

Test [13] concerns DIV14. The description is as above. Conditions: P. falciparum in erythrocytes, SYBR Green DNA, 72 h; series mostly up to 12.8 µM. Summed up:
as §1

Test [14] has as its system DIV17. Described as above. Conditions: P. falciparum in erythrocytes, SYBR Green DNA, 72 h; series mostly up to 12.8 µM. Summed up: as §1
Test [15] relates to GB4. The description is as above. Particulars: P. falciparum in erythrocytes, SYBR Green DNA, 72 h; series mostly up to 12.8 µM. An outline of the steps:
as §1

The test system of test [16] is ICS. Described as above. Conditions: P. falciparum in erythrocytes, SYBR Green DNA, 72 h; series mostly up to 12.8 µM. Summed up:
as §1

Test [17] concerns P93_24. Described as above. Particulars: P. falciparum in erythrocytes, SYBR Green DNA, 72 h; series mostly up to 12.8 µM. An outline of the steps:
as §1

The subject of test [18] is PAD. Described as above. Conditions: P. falciparum in erythrocytes, SYBR Green DNA, 72 h; series mostly up to 12.8 µM. An outline of the steps: as §1
In test [19] the test system is TAB109. Described as above. Particulars: P. falciparum in erythrocytes, SYBR Green DNA, 72 h; series mostly up to 12.8 µM. An outline of the steps: as §1
Test [20] relates to W2. The description is as above. Conditions: P. falciparum in erythrocytes, SYBR Green DNA, 72 h; series mostly up to 12.8 µM. Summed up:
as §1

SMILES strings stand for the structures. Results filed as inconclusive are left out. Calls of active or inactive are those of the source. Unless noted, calls come from the whole dose curve; as a rule, active = well fitted curve in the direction sought with a large enough effect; inconclusive = small, poorly fitted or top-dose-only effect, or another doubt; inactive = no such curve, though single readings can be large; an effect the other way counts as inactive or inconclusive.

For the molecule `CO[C@H]1C[C@@H](O[C@@H]2[C@H](C)[C@H](O[C@@H]3O[C@@H](C)C[C@@H](N(C)C)[C@@H]3O)[C@H](C)C[C@]3(CO3)C(=O)[C@H](C)[C@H](O)[C@H](C)[C@H](C)OC(=O)[C@@H]2C)O[C@@H](C)[C@H]1O`, the Potency entry in test [1], in test [3], in [4], in test [5], in [6] and in test [7] was “inactive” in each case. In addition, the Potency entry in test [8], in test [9], in test [10], in test [11], in test [12] and in test [13] was “inactive” each time. For the same molecule, the Potency result in test [14], in test [15], in test [16], in [17], in [18] and in [19] was “inactive” in each case. Also, in test [20], the Potency entry was “inactive”. Moreover, in [2], the outcome was inactive.
Regarding `CC[C@H](NC(C)C)[C@H](O)c1ccc(O)c(O)c1`, in test [1], the Potency is 11.4 µM (active). The molecule was called inactive in [2]. Besides, the Potency entry in test [4], in [5], in test [6], in test [7], in [8] and in [10] was “inactive” in each case. The Potency result in [11], in test [12], in test [17], in test [18] and in [19] was “inactive” throughout.
In the case of `CCN[C@@H]1C[C@H](C)S(=O)(=O)c2sc(S(N)(=O)=O)cc21`, the Potency result in test [1], in [3], in [4], in [5], in test [6] and in [7] was “inactive” each time. For the same molecule, the Potency result in test [8], in test [9], in test [10], in [11], in [12] and in test [13] was “inactive” each time. Also, the Potency entry in test [14], in test [15], in test [16], in test [17], in test [18] and in [19] was “inactive” in each case. Further, in [20], the Potency result was “inactive”. For the same molecule, in test [2], the molecule was called inactive.
On to `CN(N=O)C(=O)N[C@H]1[C@@H](O)[C@H](O)[C@H](CO)O[C@@H]1O`, for which the Potency entry in [1], in test [3], in [4], in [5], in test [6] and in [7] was “inactive” each time. Moreover, the Potency entry in test [8], in test [9], in test [10], in test [11], in test [12] and in test [13] was “inactive” throughout. Moreover, the Potency result in [14], in test [15], in [16], in test [17], in test [18] and in test [19] was “inactive” throughout. Also, the Potency result in test [20] is “inactive”.
`C[C@H](NCCc1ccc(O)cc1)[C@@H](O)c1ccc(O)cc1`: the molecule was classed as inactive in test [2]. Moreover, the Potency result in test [3], in [4], in [5], in test [6], in test [7] and in [8] was “inactive” throughout. The Potency entry in [10], in [11], in test [12], in [13], in [14] and in test [15] was “inactive” each time. Moreover, the Potency result in test [16], in test [17], in [18], in test [19] and in test [20] was “inactive” each time.
With `CC(=O)N(CC(O)CN(C(C)=O)c1c(I)c(C(=O)NC[C@@H](O)CO)c(I)c(C(=O)NC[C@@H](O)CO)c1I)c1c(I)c(C(=O)NC[C@@H](O)CO)c(I)c(C(=O)NC[C@@H](O)CO)c1I`, in [2], the result was inactive. In addition, the Potency entry in test [3], in test [4], in test [5], in [6], in [7] and in test [8] was “inactive” in each case. Besides, the Potency entry in test [9], in test [10], in [11], in test [12], in test [14] and in test [15] was “inactive” throughout. The Potency entry in test [16], in test [17], in [18] and in test [19] was “inactive” each time.
In the case of `CC(C)(O/N=C(\C(=O)N[C@@H]1C(=O)N2C(C(=O)[O-])=C(C[n+]3ccccc3)CS[C@@H]12)c1csc(N)n1)C(=O)O`, the Potency entry in test [1], in [3], in test [4], in [5], in test [6] and in test [7] was “inactive” in each case. The Potency result in test [8], in test [9], in test [10], in test [11], in test [12] and in [13] was “inactive” throughout. For the same molecule, the Potency entry in test [14], in [15], in test [16], in test [17], in test [18] and in test [19] was “inactive” each time. In test [20], the Potency entry is “inactive”.
On to `C[N+]1(C)CCC[C@@H](OC(=O)C(O)(c2ccccc2)c2ccccc2)C1`, for which the Potency entry in test [1], in [3], in test [4], in test [5], in [6] and in test [7] was “inactive” in each case. Also, the Potency result in test [9], in [10], in [11], in test [13], in test [14] and in test [15] was “inactive” throughout. In addition, the Potency entry in test [16], in test [17], in test [18], in test [19] and in test [20] was “inactive” each time. Further, the outcome in test [2] was inactive.
Consider `O=c1[nH]c(=O)n([C@@H]2C[C@H](O)[C@H](CO)O2)cc1I`, for which the Potency in test [1] was 2.45 µM (active). Besides, the molecule was classed as inactive in test [2]. In addition, the Potency result in test [3], in test [4], in [5], in [6], in test [7] and in [8] was “inactive” each time. For the same molecule, the Potency result in test [9], in test [10], in [11], in test [12], in test [13] and in test [14] was “inactive” throughout. Also, the Potency result in test [15], in test [16], in test [17], in test [18], in test [19] and in [20] was “inactive” each time.
In the case of `CC1(C)Oc2ccc(C#N)cc2[C@H](N2CCCC2=O)[C@H]1O`, the Potency result in test [1], in [3], in test [4], in [5], in test [6] and in [7] was “inactive” each time. The Potency entry in test [8], in test [10], in test [11], in test [12], in test [13] and in test [14] was “inactive” throughout. The Potency entry in test [15], in test [16], in test [17], in [18], in test [19] and in test [20] was “inactive” each time.
